Assay [1] in a line: qHTS RealTime-Glo MT Cell Viability Assay in HEK293 cells - 0 hour (AID 1224880). Also: top concentration of the series differs between compounds; nearly all actives have a fitted effect of over 45% in size. The method, boiled down: (§1)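 Viable HEK293 cells reduce a cell-permeant prosubstrate; the product diffuses out and is consumed by NanoLuc in the medium to give light. Compounds went in after a 5 h incubation and plates were read over the treatment course.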
Assay [2] in a line: A CellTox Green Cytotoxicity Assay to monitor cytotoxicity in HEK293 cells - 32 hour (AID 1224881). Also: nearly all actives have a fitted effect of over 40% in size. The gist of the method: (§2)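 Fluorescence intensity, read at 0, 8, 16, 24, 32 and 40 h of compound treatment, reflected dye binding to DNA of dead HEK293 cells; compounds (23 nL, DMSO) were added 5 h after plating cells with reagent.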
Assay [3] can be described thus: A CellTox Green Cytotoxicity Assay to monitor cytotoxicity in HepG2 cells - 0 hour (AID 1224882). Also: nearly all actives have a fitted effect of over 35% in size. The gist of the method:
(§3)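 Using 1536-well format, dye-containing HepG2 suspension was seeded, allowed 5 h at 37 C/5% CO2, dosed by pintool with compounds, positive and negative controls, and imaged for fluorescence across 40 h.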

A short description of assay [4]: A CellTox Green Cytotoxicity Assay to monitor cytotoxicity in HepG2 cells - 32 hour (AID 1224883). Also: nearly all actives have a fitted effect of over 50% in size. The method, boiled down:
as §3

Assay [5] can be described thus: A CellTox Green Cytotoxicity Assay to monitor cytotoxicity in HEK293 cells - 8 hour (AID 1224884). Also: nearly all actives have a fitted effect of over 35% in size. The gist of the method: as §2
Assay [6] is described as follows: qHTS RealTime-Glo MT Cell Viability Assay in HepG2 cells - 16 hour (AID 1224885). Also: nearly all actives have a fitted effect of over 50% in size. The gist of the method: (§4)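 HepG2 cells (600/well) were dispensed with RealTime-Glo reagents, incubated 5 h at 37 °C, then treated with compounds in DMSO for up to 40 h. Nonlytic NanoLuc luminescence reflecting viable cells was read at each stated time point.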
Assay [7] in a line: qHTS RealTime-Glo MT Cell Viability Assay in HEK293 cells - 24 hour (AID 1224886). Also: top concentration of the series differs between compounds; nearly all actives have a fitted effect of over 50% in size. The method, boiled down: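 HEK293 cells seeded with NanoLuc/prosubstrate reagent, rested 5 h at 37 C, then dosed and kept at 37 C up to 40 h. Nonlytic real-time luminescence from viable cells read at 0, 8, 16, 24, 32 and 40 h.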
Assay [8] in a line: qHTS RealTime-Glo MT Cell Viability Assay in HEK293 cells - 8 hour (AID 1224887). Also: top concentration of the series differs between compounds; nearly all actives have a fitted effect of over 50% in size. The method, boiled down: as §1
The nature of assay [9]: A CellTox Green Cytotoxicity Assay to monitor cytotoxicity in HEK293 cells - 16 hour (AID 1224888). Also: nearly all actives have a fitted effect of over 35% in size. The method, boiled down:
as §2

Assay [10] can be described thus: qHTS RealTime-Glo MT Cell Viability Assay in HepG2 cells - 0 hour (AID 1224889). Also: nearly all actives have a fitted effect of over 50% in size. The method, boiled down: as §4
Assay [11] in a line: A CellTox Green Cytotoxicity Assay to monitor cytotoxicity in HepG2 cells - 8 hour (AID 1224890). Also: nearly all actives have a fitted effect of over 45% in size. The method, boiled down:
as §3

A short description of assay [12]: qHTS assay to identify small molecule antagonists of the estrogen receptor alpha (ER-alpha) signaling pathway using the BG1 cell line in the presence of 0.1 nM 17-beta-estradiol - cell viability counter screen (AID 1259241). Also: nearly all actives have a fitted effect of over 40% in size. Also: potency is read from the fitted curve at half-maximal effect. The method, boiled down: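 Cells were plated and left 24 hr, compounds in DMSO were pinned in, 17beta-estradiol was added to 0.1 nM final, and after 22 hr CellTiter-Fluor reagent was added for 30 min before fluorescence was read.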

The nature of assay [13]: qHTS assay to identify small molecule antagonists of the androgen receptor (AR) signaling pathway using the MDA cell line in the presence of 0.5 nM R1881 - cell viability counter screen (AID 1259242). Also: nearly all actives have a fitted effect of over 45% in size. Also: potency is read from the fitted curve at half-maximal effect. The method, boiled down: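 Viability of MDA-kb2 cells was multiplexed with the luciferase AR readout; after 16 hr with compounds and R1881 at 0.5 nM final, CellTiter-Fluor fluorescence was recorded.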

Assay [14] concerns the target Androgen receptor (Homo sapiens) (UniProt P10275). The assay is described as follows: qHTS assay to identify small molecule antagonists of the androgen receptor (AR) signaling pathway using the MDA cell line in the presence of 0.5 nM R1881 (AID 1259243). Also: nearly all actives have a fitted effect of over 50% in size. Also: potency is read from the fitted curve at half-maximal effect. The gist of the method: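 Reporter cells cultured without CO2 receive test chemicals, then 0.5 nM R1881 final; after 16 hr at 37C, ONE-Glo is added and light output recorded.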

The target in assay [15] is Estrogen receptor (Homo sapiens) (UniProt P03372). The assay is described as follows: qHTS assay to identify small molecule antagonists of the estrogen receptor alpha (ER-alpha) signaling pathway using the BG1 cell line in the presence of 0.1 nM 17-beta-estradiol (AID 1259244). Also: nearly all actives have a fitted effect of over 50% in size. The gist of the method:
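Estradiol at 0.1 nM (final) stimulates the endogenous ER-alpha of VM7Luc4E2 cells carrying an ERE-driven luciferase; compounds are co-incubated 22 h at 37C and luciferase output quantified by luminescence.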

Assay [16] in a line: qHTS assay to identify small molecule HDAC inhibitors (AID 1259364).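 Also: wild-type HCT-116 cells with endogenous class I/II HDAC activity; top concentration of the series differs between compounds; nearly all actives have a fitted effect of over 45% in size.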 The gist of the method: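 Read-out: luminescence of HDAC-Glo I/II reagent, 30 min RT, reflecting class I/II deacetylase activity in whole HCT-116 cells pre-exposed 2 h to DMSO-dissolved compounds.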
Assay [17] can be described thus: qHTS assay to identify small molecule HDAC inhibitors - cell viability counter screen (AID 1259365). Also: nearly all actives have a fitted effect of over 50% in size. Also: potency is read from the fitted curve at half-maximal effect. The method, boiled down: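 Counter screen in wild-type HCT-116 cells: compounds dissolved in DMSO are pin-transferred onto overnight-plated cells and left 2hr at 37C. ATP-based CellTiter-Glo luminescence then measures viable cells.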
Assay [18] in a line: qHTS assay to identify small molecule agonists of the sonic hedgehog signaling (Shh) pathway - cell viability counter screen (AID 1259366). Also: nearly all actives have a fitted effect of over 50% in size. Also: potency is read from the fitted curve at half-maximal effect. The gist of the method:
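Cells are plated at 2,000 per well and left 4hr at 37C, 5% CO2 before compound addition. After 23hr of treatment, CellTiter-Fluor reagent is added for 1hr at 37C and fluorescence is measured.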

A short description of assay [19]: qHTS assay to identify small molecule antagonists of the sonic hedgehog signaling (Shh) pathway - cell viability counter screen (AID 1259367). Also: nearly all actives have a fitted effect of over 55% in size. Also: potency is read from the fitted curve at half-maximal effect. The method, boiled down:
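NIH/3T3-derived Gli1-Luc reporter cells, 2,000/well, plated 4 hr before compound addition, then stimulated with conditioned medium for 24 hr at 37C. Viability measured in the same wells by CellTiter-Fluor fluorescence, reagent added at 23 hr for 1 hr.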

A short description of assay [20]: qHTS assay to identify small molecule phospholipidosis (PLD) inducers (AID 1259344; active = well fitted curve in the direction sought with a large enough effect; an effect the other way counts as inactive or inconclusive). The gist of the method:
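HepG2 cells, 900/well, treated with compound plus LipidTOX Red for 24 h at 37 C; amiodarone positive and DMSO negative controls. Fixed with paraformaldehyde/Hoechst, then high-content imaging scored LipidTOX pit count and integrated intensity per well and per cell.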

A number with no mark means an inactive call. Results filed as inconclusive are left out. Calls of active or inactive are those of the source. Unless noted, calls follow the shape of the dose curve; as a rule, active = well fitted curve in the direction sought with a large enough effect in the repeat runs; inconclusive = weak or mixed curves; inactive = no such curve, though single readings can be large; an effect the other way counts as inactive or inconclusive.
% is scaled to controls: 0 for no effect and ±100 for the full control effect.

Sequence of Androgen receptor (Homo sapiens) (P10275 whole entry, looked up): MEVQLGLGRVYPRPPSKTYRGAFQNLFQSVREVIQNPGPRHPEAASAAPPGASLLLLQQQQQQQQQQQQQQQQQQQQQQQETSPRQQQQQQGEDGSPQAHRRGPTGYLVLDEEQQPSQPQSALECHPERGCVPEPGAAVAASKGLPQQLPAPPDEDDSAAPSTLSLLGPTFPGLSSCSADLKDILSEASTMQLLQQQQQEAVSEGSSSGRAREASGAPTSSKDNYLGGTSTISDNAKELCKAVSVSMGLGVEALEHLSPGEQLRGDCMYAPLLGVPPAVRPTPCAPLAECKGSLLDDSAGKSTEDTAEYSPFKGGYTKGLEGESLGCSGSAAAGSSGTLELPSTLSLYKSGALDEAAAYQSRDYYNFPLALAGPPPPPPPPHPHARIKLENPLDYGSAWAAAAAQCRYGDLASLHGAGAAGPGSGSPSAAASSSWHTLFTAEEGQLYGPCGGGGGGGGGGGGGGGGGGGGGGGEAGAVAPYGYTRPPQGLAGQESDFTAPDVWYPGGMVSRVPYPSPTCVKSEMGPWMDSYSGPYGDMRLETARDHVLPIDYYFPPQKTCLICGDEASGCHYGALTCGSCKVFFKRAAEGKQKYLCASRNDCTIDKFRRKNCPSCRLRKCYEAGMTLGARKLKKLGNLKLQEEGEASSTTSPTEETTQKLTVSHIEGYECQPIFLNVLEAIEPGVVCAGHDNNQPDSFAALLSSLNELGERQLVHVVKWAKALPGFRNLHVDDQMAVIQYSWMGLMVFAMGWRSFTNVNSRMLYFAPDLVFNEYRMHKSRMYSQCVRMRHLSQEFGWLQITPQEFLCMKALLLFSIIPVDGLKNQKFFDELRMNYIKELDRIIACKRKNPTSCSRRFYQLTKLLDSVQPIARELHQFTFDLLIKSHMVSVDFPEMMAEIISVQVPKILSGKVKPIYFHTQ
Sequence of Estrogen receptor (Homo sapiens) (P03372 whole entry, looked up): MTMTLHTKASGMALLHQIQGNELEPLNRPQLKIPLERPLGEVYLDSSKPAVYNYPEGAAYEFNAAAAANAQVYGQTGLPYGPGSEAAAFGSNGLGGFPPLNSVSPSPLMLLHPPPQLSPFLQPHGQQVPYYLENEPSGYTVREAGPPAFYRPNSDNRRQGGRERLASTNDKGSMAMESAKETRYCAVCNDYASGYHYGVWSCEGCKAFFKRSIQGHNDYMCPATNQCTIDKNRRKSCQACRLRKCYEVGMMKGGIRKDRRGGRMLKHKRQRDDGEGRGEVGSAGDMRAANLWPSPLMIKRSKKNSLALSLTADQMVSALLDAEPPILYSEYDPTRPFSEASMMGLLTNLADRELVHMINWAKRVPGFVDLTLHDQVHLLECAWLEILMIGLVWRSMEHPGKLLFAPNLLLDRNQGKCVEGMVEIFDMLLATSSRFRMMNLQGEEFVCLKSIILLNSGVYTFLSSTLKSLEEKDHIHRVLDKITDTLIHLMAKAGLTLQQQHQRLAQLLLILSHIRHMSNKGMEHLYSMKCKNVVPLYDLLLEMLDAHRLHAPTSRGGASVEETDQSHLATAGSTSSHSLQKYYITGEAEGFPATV

`CCC(CO)(CO)CO`: the Potency result in assay [1], in assay [2], in assay [3], in assay [4], in [5] and in assay [6] was “inactive” throughout. For the same compound, the Potency entry in [7], in [8], in assay [9], in assay [10], in assay [11] and in assay [12] was “inactive” each time. Besides, the Potency entry in assay [13], in assay [14], in assay [15], in assay [16], in assay [17] and in [18] was “inactive” each time.
Regarding `O=C(O)/C=C/c1ccc(O)c(O)c1`, the Potency entry in [1], in [2], in assay [3], in assay [4], in assay [5] and in assay [6] was “inactive” each time. The Potency result in [7], in assay [8], in assay [9], in assay [10], in assay [11] and in [12] was “inactive” each time. The Potency result in assay [13], in assay [14], in assay [16], in assay [17], in [18] and in assay [19] was “inactive” in each case.
In the case of `O=C(c1ccccc1)c1ccc(O)cc1`, the Potency entry in assay [1], in assay [2], in assay [3], in assay [4], in assay [5] and in [6] was “inactive” in each case. Also, the Potency result in assay [7], in assay [8], in [9], in assay [10], in [11] and in [12] was “inactive” each time. The Potency entry in assay [13], in assay [16], in [17] and in [18] was “inactive” throughout. Besides, the Potency was 24.6 µM (active) in assay [14] and 49.1 µM (active) in [19].
In the case of `CC(C)C(=O)OCCOc1ccccc1`, the Potency result in assay [1], in assay [2], in [3], in assay [4], in assay [5] and in [6] was “inactive” in each case. The Potency entry in assay [7], in assay [8], in assay [9], in assay [10], in assay [11] and in assay [12] was “inactive” throughout. Moreover, the Potency entry in [13], in assay [15], in assay [17], in assay [18] and in assay [19] was “inactive” throughout.
As for `CCN(CC)c1ccc(C(=C2C=CC(=[N+](CC)CC)C=C2)c2ccc(S(=O)(=O)O)cc2S(=O)(=O)[O-])cc1`, the Potency entry in assay [1], in assay [2], in assay [3], in [4], in assay [5] and in [6] was “inactive” each time. Moreover, the Potency result in assay [7], in [8], in assay [9], in [10] and in assay [11] was “inactive” in each case. For the same compound, the Potency in assay [12] was 12.2 µM (active); in [13], 27.3 µM (active); in assay [14], 9.69 µM (active); in [17] it was 21.7 µM (active); in assay [18], 24.3 µM (active); in assay [19], 17.2 µM (active).
For the compound `CCCCOCCOC(=O)c1cccnc1`, the Potency result in assay [1], in assay [2], in assay [3], in assay [4], in [5] and in [6] was “inactive” throughout. Further, the Potency entry in assay [7], in [8], in assay [9], in [10], in [11] and in assay [12] was “inactive” each time. Further, the Potency entry in [13], in assay [14], in assay [15], in assay [16], in [17] and in [18] was “inactive” in each case. Also, in [19], the Potency result was “inactive”.
Regarding `COc1cc(NS(=O)(=O)c2ccc(N)cc2)nc(C)n1`, the Potency result in [1], in assay [2], in [3], in assay [4], in assay [5] and in assay [6] was “inactive” throughout. The Potency result in [7], in assay [8], in assay [9], in assay [10], in assay [11] and in [12] was “inactive” in each case. For the same compound, the Potency result in assay [13], in assay [15], in [16], in [17] and in assay [18] was “inactive” each time. Besides, in assay [20], the PLD induction is -3.88% [at 7.66 µM].
Take `CC(CO)(CO)C(=O)O`: the Potency result in [1], in assay [2], in [3], in assay [4], in assay [5] and in [6] was “inactive” in each case. Also, the Potency entry in assay [7], in assay [8], in assay [9], in assay [10], in [11] and in assay [12] was “inactive” each time. In addition, the Potency result in assay [13], in assay [15], in assay [17] and in [18] was “inactive” each time.

Values taken from PubChem BioAssay (Tox21).
